Measurements from PubChem BioAssay AID1466 (National Center for Advancing Translational Sciences (NCATS), 2008).
The whole screen tested about 200,000 compounds, of which about 10 (0.005%) were called active. About 8% were inconclusive and are not listed. Calls come from the whole dose curve; as a rule, active = well fitted inhibition curve with a large enough effect; inconclusive = small, poorly fitted or top-dose-only effect, or effect the other way, or another doubt; inactive = no such curve, though single readings can be large or run the other way. These entries were drawn from the full list.

target: Lysosomal alpha-glucosidase (Homo sapiens) (UniProt P10253); assay: qHTS Assay for Inhibitors of Human alpha-Glucosidase as a Potential Chaperone Treatment of Pompe Disease; conditions: purified human GAA, 4-MU-alpha-glucoside fluorescence; series mostly up to 76.9 µM;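 note: plate controls were uninhibited enzyme wells for no effect and no-enzyme background for full effect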
Excerpt: NIH Chemical Genomics Center [NCGC] NIH Molecular Libraries Probe Production centers Network [MLPCN] MLPCN Grant: 1R03MH084841-01 Assay Submitter (PI): Wei Zheng NCGC Assay Overview: Alpha-glucosidase is responsible for hydrolysis of terminal, non-reducing 1,4-linked alpha-D-glucose residues with release of alpha-D-glucose. It is a lysosomal hydrolase that is required for the degradation of a small percentage (1-3%) of cellular glycogen in human. Deficiency of this enzyme results in glycogen-storage disease type II (GSDII), also referred to as Pompe disease, an autosomal recessive disorder. Structurally normal glycogen is accumulated in lysosomes and cytoplasm in affected patients, primarily in muscle tissues. Excessive glycogen storage within lysosomes may interrupt normal functioning of other organelles and leads to cellular injury. In turn, this leads to enlargement and dysfunction of the entire organ involved (eg, cardiomyopathy and muscle weakness). It has reported that the improper folding and trafficking of alpha-glucosidase resulting from the genetic mutations may account for a significant number of Pompe patients. […] We optimized this alpha-glucosidase assay in 1536-well plate format for identifying the novel small molecule inhibitors with the structures other than the sugar analogs in order to develop the new pharmacological chaperones.
NCGC Assay Protocol Summary: This is a fluorogenic enzyme assay with 4-methylumbelliferyl-alpha-D-[…] as the substrate and human alpha-glucosidase as the enzyme preparation. Upon the hydrolysis of this fluorogenic substrate, the resulting product, 1. 4-methyllumbelliferone, can be excited at 365 nm and emits at 440 nm which can be detected by a standard fluorescence plate reader. Data were normalized to the controls for basal activity (without enzyme) and 100% activity (with enzyme). In the AC50 values were determined from concentration-response data modeled with the standard Hill equation. Assay buffer: 50 mM citric acid (titrated with potassium phosphate to pH 5.0), 0.005% Tween-20, pH 5.0. (pH 5.0 is an optimal condition for this enzyme assay) 1536-well assay protocol for the human alpha-glucosidase: (1) Add 2 ul/well of enzyme (4 nM final) (2) Add 23 nL compounds in DMSO solution. The final titration was 0.7 nM to 77 uM. (3) Add 1 ul of substrate (400 uM final) (4) Incubate at room temperature for 20 min. (5) Add 2 ul stop solution (1M NaOH and 1M Glycine mixture, pH 10) (6) Detect the assay plate in a ViewLux plate reader (PerkinElmer) with Ex=365 nm and Em=440nm. Keywords: Alpha-glucosidase, Pompe Disease, pharmacological chaperone, chaperone therapy, high throughput screening, alpha-glucosidase inhibitor, MLSMR, MLSCN, NIH Roadmap, qHTS and NCGC

Activity change, negative = inhibition, inactive:
CN1CCc2nc(SC(C(=O)O)c3ccccc3)c(C#N)c(-c3cccs3)c2C1 (stereo not drawn), COc1ccccc1NC(=S)N1CCN(C(c2ccccc2)c2ccccc2)CC1, S=C(NNC(=S)NC1CC2CCC1C2)NC1CC2C=CC1C2 (stereo not drawn), COc1ccccc1NC(=S)N1CCC(NC(=O)C23CC4CC(CC(C4)C2)C3)CC1, COc1ccc2[nH]c(C(=O)Nc3ccccc3Cl)cc2c1, COc1ccc(Br)c2c1C(=O)CC2, c1ccc(-n2nnnc2-c2cccnc2)cc1, CCCSc1ncccc1C(=O)O, Cn1c(SCC(=O)c2ccc(F)cc2)nnc1-c1ccccn1, COc1ccc(Cl)cc1NC(=O)C(C)N1CCc2ccccc21 (stereo not drawn), CSc1ccc(CNCCN2CCOCC2)cc1, Cc1ccccc1NC(=O)Nc1ccccc1N1CCCCC1, Clc1ccc(CSc2nnc3c(n2)[nH]c2ccccc23)cc1, O=C(COc1ccc(S(=O)(=O)N2CCCCC2)cc1)NCc1ccccn1, O=C(NNS(=O)(=O)c1ccccc1C(F)(F)F)c1cc2ncc(C(F)(F)F)cc2s1, CCOC(=O)C1CCN(C(=O)C2(NC(=O)Nc3cccc(F)c3)CCCCC2)CC1, Cc1ccccc1-c1nc(C#N)c(NCc2ccco2)o1, Cc1cccc(C(=O)N2CCC(c3nc4ccccc4s3)CC2)c1, COc1ccc(CN2CCN(Cc3cn(C)nc3-c3ccccc3)CC2CCO)c(C)c1C (stereo not drawn), Cc1noc(C)c1/C=N/Nc1ccc2ccccc2n1, COc1cc(CNCCN(C)C)ccc1OCc1c(F)cccc1Cl, Cc1ccc(C(=O)NC(=S)Nc2ccc(N3CCOCC3)cc2)cc1, O=C(CN1CCN(C/C=C/c2ccccc2)CC1)Nc1ccc(F)cc1F, COC(=O)c1cn(C(=O)c2ccc(Cl)cc2)c2ccccc12, O=C1/C(=C/c2cccs2)CCC1C1CCCC1 (stereo not drawn), O=C(CCl)N(Cc1cccc([N+](=O)[O-])c1)c1cccc(Cl)c1, Cc1cc(OC(=O)c2ccccc2)c([N+](=O)[O-])c(=O)[nH]1, CC(O)CNCCOc1cccc(Oc2ccccc2)c1 (stereo not drawn), O=C(CSc1ncn[nH]1)Nc1nc(-c2cccc([N+](=O)[O-])c2)cs1, Nc1ccc(C(=O)OCC(=O)NC2CCS(=O)(=O)C2)cc1[N+](=O)[O-] (stereo not drawn), COc1cccc(OCCCN2CCCCCC2)c1, Cc1ccc(Cl)cc1NC(=O)COC(=O)CC(C)(C)C, CCC1(C)Cc2c(sc3nc(SC)[nH]c(=O)c23)CO1 (stereo not drawn) 0.866% [at 15.4 µM], CC1CCN(S(=O)(=O)c2ccc3ncn(CC(=O)N(C)C4CCCCC4)c(=O)c3c2)CC1, Cc1nn(-c2ccccc2)c(=O)c2noc(C)c12 -3.66% [at 15.4 µM], Cc1ccc(NNC(=O)c2c(F)cccc2Cl)cc1Cl 1.45% [at 15.4 µM], Cc1c(C(=O)N(Cc2ccccc2)Cc2cccnc2)cnn1-c1ccc(F)cc1, CCOC(=O)C(=CNNc1ccsc1C(=O)OC)C(=O)OCC, Cc1ccc(-c2csc(-c3cc(C)on3)n2)cc1, CC(=O)Nc1ccc(S(=O)(=O)Nc2nccc(/C=C/c3ccccc3F)n2)cc1, CCN1CCN(C(C(=O)NC2CCCC2)c2cc3c(cc2[N+](=O)[O-])OCO3)CC1 (stereo not drawn), Cc1ccc(C2CCN(C(=S)Nc3cccc(Cl)c3)C2)cc1 (stereo not drawn), COc1cccc(-c2ccc(SCC(=O)N3CCN(c4ccccc4)CC3)nn2)c1, COc1ccccc1-c1c(C#N)c(N)nc2c1CCC2 6.93% [at 15.4 µM], Cc1noc(C)c1-c1nc(CSc2ccc(Cl)cc2)no1, C/C(=N/NC(=O)c1ccn(C)n1)c1ccncc1, O=C(COC(=O)c1ccccn1)Nc1cccc2ccccc12, CC(C)CCN1CCN(Cc2ccc(C(F)(F)F)cc2)CC1CCO (stereo not drawn), O=C(NC(Cc1c[nH]c2ccccc12)C(=O)O)/C(=C/c1ccco1)NC(=O)c1ccccc1 (stereo not drawn), COc1ccccc1-n1c(=S)[nH]c2c(sc(=S)n2-c2ccc(C)cc2C)c1=O, COc1ccc(C)cc1NC(=O)NCc1ccccn1, Cn1c(CC2Sc3ccccc3NC2=O)nnc1SCC(=O)c1ccc(Cl)cc1 (stereo not drawn), N#Cc1ccc(Oc2ccc(C(F)(F)F)cc2NC(=O)c2ccc(F)cc2)cc1, O=C(CSc1ccc([N+](=O)[O-])cn1)Nc1ccc(N2CCOCC2)c(Cl)c1, C/C(=N/O)c1ccc(N2C(=O)C3C4C=CC(C3C2=O)C2C3C(=O)N(c5ccc(/C(C)=N/O)cc5)C(=O)C3C42)cc1 (stereo not drawn), CC(=O)c1ccc(N=C2SCCCN2C(=O)C2CCCCC2)cc1, O=C(NNC(=S)NC(=O)c1cn(-c2ccccc2)nc1-c1ccccc1)c1ccncc1, COc1ccc(C)cc1NC(=S)Nc1ccccc1SC, Cc1ccc(S(=O)(=O)NC(=O)N2CCCN(Cc3ccc(F)cc3)CC2)cc1, Cc1ccc(/C=N/NC(=O)CN2CCN(Cc3ccccc3)CC2)s1 -2.78% [at 15.4 µM], CCS(=O)(=O)c1ccc(O)c(NC(=O)COc2ccc(Cl)cc2)c1, CCc1nc2ccccc2c(C(=O)NCc2ccc(OC)cc2)c1C, CCc1ccc(CN(C)C(=O)CCc2nnc(-c3ccc(-c4ccccc4)cc3)o2)nc1, CN(C)c1ccc(C=NCCc2ccc(S(N)(=O)=O)cc2)cc1, COc1ccc(CN2CCC(c3nc4ccc(Cl)cc4[nH]3)CC2)cc1, Cc1ccccc1CSc1nnc(-c2ccccc2)c(=O)[nH]1, CCC(=O)OCCNc1nc(-c2ccccc2)nc2ccccc12, NNC(=O)c1cnn(-c2ccccc2)c1C(F)(F)F, Cc1ccc(CN(Cc2cccnc2)C(=S)Nc2cccc(Cl)c2C)cc1, CCOc1cc2c(Cl)ncnc2c(OCC)c1OCC, CC12C(=O)N(c3ccccc3)C(=O)C1C(c1ccccc1)N1CCCN12 (stereo not drawn) -7.1% [at 15.4 µM], CSc1nc(C)nc(C2CC2)c1C#N, COc1ccc(C)cc1NC(=O)CSc1nnc(CC(=O)Nc2ccccc2F)n1C, C=CCc1ccc(OCC(O)CN2CCN(Cc3ccccc3)CC2)c(OC)c1 (stereo not drawn), O=C(c1ccc(-c2ccccc2)cc1)C1CCCN(C(=O)c2cncs2)C1 (stereo not drawn), Cc1c(CCC(=O)O)c(=O)oc2cc3occ(-c4ccccc4)c3cc12 4.78% [at 15.4 µM], Cc1n[nH]c(=O)n1-c1ccc(C(C)C)cc1, O=C(COC(=O)c1ccncc1)c1ccccc1, O=C(Nc1ccc(S(=O)(=O)Nc2nccs2)cc1)c1cc(=O)[nH]c2ccccc12 -5.51% [at 15.4 µM], COC(=O)c1ccc(CN2CCN(CCCc3ccccc3)C(CCO)C2)cc1 (stereo not drawn), Cc1cc(CO)nn1-c1ccc([N+](=O)[O-])cc1, Cc1ccc2cc(CN(c3ccc(C)c(C)c3)S(C)(=O)=O)c(=O)[nH]c2c1, O=C(Cc1ccccc1)N1CCN(S(=O)(=O)c2ccc([N+](=O)[O-])cc2)CC1, CC(=O)c1c(-c2ccccc2)c2ccccc2[nH]c1=O, c1ccc(-c2cc(N3CCCCC3)c3ccccc3n2)cc1, FC(F)(F)c1ccnc(Oc2ccc(C3=NCCS3)cc2)c1, O=C(O)CC1=C(Nc2ccccc2)C(=O)N(c2ccccc2)C1c1ccc(Cl)cc1 (stereo not drawn), CC1CCCN(CC(O)COc2ccc3c(c2)OCO3)C1 (stereo not drawn), COc1ccc(/C=C/CN2CCN(Cc3ccc(C)cc3)C(CCO)C2)cc1 (stereo not drawn), COc1cc(C)c(Cl)cc1S(=O)(=O)n1ccnc1, CCOC(=O)C1(CC2CCCCO2)CCN(Cc2nc(-c3cccs3)oc2C)CC1 (stereo not drawn), O=C(c1ccc(OC2CCN(Cc3ccccn3)CC2)cc1)N1CCCCCC1, c1ccc(Cc2cc[n+](Cc3ccccc3)cc2)cc1, Cc1nc(N)[nH]c(=O)c1Oc1cccc(C(F)(F)F)c1, CC(C)Oc1ccc(CCc2nnc(SCC(=O)O)n2-c2ccccc2)cc1, O=C(NC1C2CC3CC(C2)CC1C3)c1ccc(N2CCNCC2)c([N+](=O)[O-])c1 (stereo not drawn) -3.61% [at 15.4 µM], CCN(CC)P(=O)(Nc1ccc(SC(F)F)cc1)c1ccc(N(C)C)cc1NC(=O)c1ccco1 (stereo not drawn), C=C(C)COc1ccc(-c2nc(N)ncc2-c2ccccc2OC)c(O)c1, CCN(CCn1cccn1)Cc1nc(-c2ccc(C(=O)OC)cc2)no1, O=C1Oc2ccccc2C(=O)/C1=C/c1ccccc1O, Cc1ccc(S(=O)(=O)N2CCOCC2)cc1C(=O)OC1CCCCC1=O (stereo not drawn), N#CC1=C(N)Oc2c(ccc3cccnc23)C1c1ccncc1 (stereo not drawn) -8.01% [at 15.4 µM], COC(=O)c1sccc1NN1C(=O)c2ccccc2C1=O, CCc1ccc(-n2c(SCc3cc(=O)n4cc(Br)ccc4n3)nc3[nH]ncc3c2=O)cc1, O=C(c1ccc(F)cc1)n1c(=S)nc2ccccn21, COc1ccc(CN2CCCC(C(=O)c3ccc(Cl)cc3)C2)cc1Cn1cncn1 (stereo not drawn), CS(=O)(=O)c1ccc2nnn(OCC(=O)Nc3cccc(C#N)c3)c2c1, CCOC(=O)c1ccc(NNC(C)=O)c([N+](=O)[O-])c1
